Test results: PubChem BioAssay AID624094 (National Center for Advancing Translational Sciences (NCATS), 2012)
Results filed as inconclusive are left out. Activity calls are given as the source filed them. The call rests on the fitted dose curve; in most records, active means well fitted inhibition curve with a large enough effect; inconclusive means small, poorly fitted or top-dose-only effect; inactive means flat fitted curve, though single readings scatter.

Biological target: Dual specificity protein kinase CLK4 (Homo sapiens) (UniProt Q9HAZ1)
Assay: Confirmation Assay for Inhibitors of Clk4 (Kinase-Glo Assay): KU probe
Settings: recombinant Clk4, Kinase-Glo ATP luminescence
Method: NIH Molecular Libraries Probe Production Centers Network [MLPCN] NIH Chemical Genomics Center [NCGC] MLPCN Grant: 1R03MH084827-01 Assay Submitter (PI): Tom Misteli NCGC Assay Overview: Clk4 (Invitrogen, cat# PV3839) was assayed using ATP and the RS repeat peptide (AnaSpec cat # 61722) as substrates. Following the Clk4 reaction, the remaining ATP levels were detected using Promega Kinase-Glo technology wherein the remaining ATP from the kinase reaction is detected using Ultra-Glo luciferase and D-luciferin which generates a bioluminescence signal from the ATP.
NCGC Assay Protocol Summary: Two uL/well of substrate-buffer solution (100 uM RS peptide, 1 uM ATP, 25 mM Tris pH7.5, 10 mM MgCl2, 0.5 mM EGTA, 2.5 mM DTT, 0.01% Triton X-100 final concentration) was dispensed into 1536-well, assay plates (Greiner, solid white medium-binding plates) with Aurora Discovery BioRAPTR Flying Reagent Dispenser (FRD; Beckton-Dickenson). Using a Kalypsys pin tool equipped with a 1536-pin tool, 23 nL of compound solution was transferred to the assay plate. […] Luminescence was detected with the ViewLux plate reader (Perkin Elmer, Waltham, MA) after 5 min incubation using a 5 second exposure time and 2x binning.

Sequence of Dual specificity protein kinase CLK4 (Homo sapiens) (Q9HAZ1 whole entry, looked up): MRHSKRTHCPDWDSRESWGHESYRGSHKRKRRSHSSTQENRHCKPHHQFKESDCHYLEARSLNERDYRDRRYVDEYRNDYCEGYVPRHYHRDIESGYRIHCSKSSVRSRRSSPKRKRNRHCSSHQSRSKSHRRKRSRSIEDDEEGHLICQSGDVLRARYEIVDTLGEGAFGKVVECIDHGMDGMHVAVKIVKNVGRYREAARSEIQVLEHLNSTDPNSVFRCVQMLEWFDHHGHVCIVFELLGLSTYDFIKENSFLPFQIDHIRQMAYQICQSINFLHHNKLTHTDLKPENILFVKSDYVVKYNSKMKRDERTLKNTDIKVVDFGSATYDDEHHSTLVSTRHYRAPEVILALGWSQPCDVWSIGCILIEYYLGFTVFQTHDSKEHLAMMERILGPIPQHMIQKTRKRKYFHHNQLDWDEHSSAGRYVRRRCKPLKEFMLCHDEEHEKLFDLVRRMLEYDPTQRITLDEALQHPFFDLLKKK

SMILES	Potency
Cc1cc(CNc2ccnc(-c3ccc4c(c3)OCO4)n2)cnc1F	9.23 µM (active)
Clc1ccc(CNc2ccnc(-c3ccc4c(c3)OCO4)n2)cn1	29.2 µM (active)
